A selection: hits, their analogues and other compounds. The true share with any hit is near 1.3%.
PTPN22 act: LYP (human) phosphatase activation. recombinant LYP, DiFMUP fluorescence; 0 = plate median, 100 = signal doubled. activation, % at 2 µM. hit rate 0.11% among 96,000;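 active = activation at 2 µM above a set limit, the mean plus 5 SD, cut at about 37% in these data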
Target sequence (Q9Y2R2 whole entry, looked up): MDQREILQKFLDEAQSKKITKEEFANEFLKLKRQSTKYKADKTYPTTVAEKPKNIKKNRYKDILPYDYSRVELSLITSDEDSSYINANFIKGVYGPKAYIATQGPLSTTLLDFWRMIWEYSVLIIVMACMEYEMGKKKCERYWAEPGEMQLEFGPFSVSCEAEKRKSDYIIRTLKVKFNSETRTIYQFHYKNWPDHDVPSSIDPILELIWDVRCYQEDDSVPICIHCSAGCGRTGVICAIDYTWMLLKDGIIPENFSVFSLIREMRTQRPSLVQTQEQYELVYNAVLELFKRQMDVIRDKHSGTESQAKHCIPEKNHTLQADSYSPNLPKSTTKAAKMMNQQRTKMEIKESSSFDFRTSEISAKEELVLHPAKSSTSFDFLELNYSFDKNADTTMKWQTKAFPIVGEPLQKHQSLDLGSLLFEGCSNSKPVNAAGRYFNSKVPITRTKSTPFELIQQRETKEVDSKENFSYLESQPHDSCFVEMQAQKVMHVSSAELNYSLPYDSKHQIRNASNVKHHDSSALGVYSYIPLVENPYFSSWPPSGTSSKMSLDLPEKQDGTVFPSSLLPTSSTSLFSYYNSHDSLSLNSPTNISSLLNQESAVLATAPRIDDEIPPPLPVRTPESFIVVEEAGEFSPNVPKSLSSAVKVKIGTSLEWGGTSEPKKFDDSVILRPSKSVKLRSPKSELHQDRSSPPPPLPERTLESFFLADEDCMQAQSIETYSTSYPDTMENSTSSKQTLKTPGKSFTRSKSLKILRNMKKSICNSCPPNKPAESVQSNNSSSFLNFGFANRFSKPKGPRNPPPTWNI
PTPN22 inh 2: LYP (human) phosphatase inhibition. Q9Y2R2. recombinant LYP catalytic domain, DiFMUP fluorescence. inhibition, % at 2 µM. hit rate 0.21% among 96,000;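 active = inhibition at 2 µM at or above a set limit, the screen mean plus 3 SD, cut at about 24% in these data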;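 note: 0% = DMSO with enzyme and 100% = enzyme fully blocked by orthovanadate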
GALR2 ag: agonists of human galanin receptor 2 (GALR2); GALR2-expressing cells, agonist activation read-out; activation, % (no concentration beside the values); hit rate 0.48% among 140,000; AID 803; in the data active = activation above about 5%, passing the limit was not always enough;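 note: 0% = vehicle buffer wells and 100% = reference agonist at full effect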
GALR2 blocker: GALR2 (human) receptor antagonism; GALR2-expressing cells, antagonist mode; hit rate 0.39% among 140,000; inhibition, % at 4 µM;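 note: cells stimulated with galanin 1-16 at roughly its EC80; 0% = agonist challenge control and 100% = basal control without agonist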
S1P2 ag: S1P2 (human) receptor agonism; S1P2-expressing cell line, agonist reporter read-out; hit rate 0.46% among 97,000; O95136; activation, % at 4.5 µM; in the data active = activation above about 16%;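 note: 0% = vehicle low control and 100% = maximal reference agonist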
S1P2 antag: S1P2 (human) receptor antagonism; cell-based S1P2 antagonist assay, inhibition at 5 uM; inhibition, % at 5 µM; hit rate 0.21% among 97,000; in the data active = inhibition above about 45%;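 note: CRE beta-lactamase reporter cells expressing human S1P2 stimulated with S1P; 0% = agonist at EC80 alone and 100% = agonist plus reference antagonist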
GALR2 blk conf: GALR2 (human) antagonism confirmed; shares compounds with GALR2 blocker; GALR2-expressing cells, antagonist mode, inhibition; inhibition, % at 4 µM; hit rate 60% among 480;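 note: cells stimulated with galanin at about its EC80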
BLA inh counter: counter-screen for GALR2 antagonists: beta-lactamase reporter inhibitors; shares compounds with GALR2 blocker; CHO NFAT-BLA reporter, beta-lactamase FRET, thapsigargin-stimulated; inhibition, % at 4.2 µM; hit rate 36% among 480; AID 867;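 active = inhibition above the mean inhibition across tested compounds plus 3 SD, cut at about 27% in these data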;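 note: 0% = 500 nM thapsigargin stimulated wells and 100% = unstimulated BSA only wells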
Starred values were filed as active, the others as inactive; nt = not tested or not shown. Cut-off read from the data, not from the text of the source, unless noted: active = inhibition above about 27%; inactive = the rest.

SMILES	PTPN22 act	PTPN22 inh 2	GALR2 ag	GALR2 blocker	S1P2 ag	S1P2 antag	GALR2 blk conf	BLA inh counter
CCCCOc1ncnc2c1[nH]c1ccc(F)cc12	7.3	-8.4	-2.7	37.3*	1.3	63.3*	34.7*	-3.5
Cc1ccccc1Oc1cc(-n2ncc(Cl)c(Cl)c2=O)ncn1	nt	nt	-1.8	81.7*	nt	nt	97.4*	103.3*
Cc1cc(C)nc(NC(=O)c2cc([N+](=O)[O-])cc([N+](=O)[O-])c2)n1	nt	nt	-0.6	1.6	nt	nt	nt	nt
COc1ccc(OC)c(S(=O)(=O)N2CCN(C)CC2)c1	nt	nt	-1.1	10.0	nt	nt	nt	nt
COc1cccc(CN(Cc2cccnc2)S(=O)(=O)c2ccc(-n3cnnn3)c(C)c2)c1OC	-2.4	1.0	-2.3	0.2	-14.5	11.1	nt	nt
CCC1CCCCN1Cc1ccc(OC)c(C)c1C (stereo not given)	5.9	-3.3	-1.5	-5.7	-6.2	-10.5	nt	nt
CN(C(=O)COc1ccccc1C(=O)NCCOc1ccccc1)c1ccccc1	nt	nt	-1.8	28.8*	nt	nt	42.6*	12.3
O=C(Cc1ccccc1)NC(=S)Nc1cccc(C(F)(F)F)c1	-12.8	15.7	1.4	-13.6	-2.1	8.2	nt	nt
Nc1ccc2c(c1)C/C(=C/c1ccco1)C2=O	nt	nt	-1.6	28.7*	nt	nt	32.5*	36.0*
CCN(CC)c1ccc(/C=N/Nc2nc3ccccc3[nH]2)c(O)c1	-2.6	-1.6	-0.4	42.5*	0.6	3.2	45.3*	15.5
Cc1ccc(C)c(OCC(=O)NCC(C)C)c1C	nt	nt	-0.7	14.5	nt	nt	nt	nt
Cn1c(CNC(=O)Nc2cccc(Cl)c2)nnc1SCc1ccccc1	-4.8	4.0	-2.0	28.5*	-6.7	32.6	14.5	8.4
COc1cc(/C=C2\CC/C(=C\c3cc(OC)c(O)c(OC)c3)C2=O)cc(OC)c1O	nt	nt	-1.7	57.8*	nt	nt	40.7*	30.5*
CC1(C)CC(=O)C(C(C2=C(O)CC(C)(C)CC2=O)c2cccc(O)c2)C(=O)C1 (stereo not given)	-4.0	3.1	-1.8	0.4	-7.2	19.2	nt	nt
CC1(C)OC(=O)N(CCc2ccccc2)C1(C)O (stereo not given)	nt	nt	-2.6	31.4*	nt	nt	10.2	9.7
COc1ccccc1C(=O)Nc1ccccc1C(=O)N1CCCC1	-0.2	2.5	-0.6	-7.4	-2.4	16.6	nt	nt
Cc1cc(C(C)(C)C)oc1C(=O)N(CC(=O)NC1CCCC1)Cc1ccccc1Cl	-6.0	8.9	-3.9	5.8	-5.5	-26.8	nt	nt
Cc1n[nH]c(C)c1N1C(=O)c2cccc3c(Br)ccc(c23)C1=O	-3.7	3.4	-0.6	43.9*	-9.5	74.3*	28.3*	24.9
O=S(=O)(c1ccc(Oc2ccc(S(=O)(=O)N3CCOCC3)cc2)cc1)N1CCOCC1	nt	nt	-1.4	-3.8	nt	nt	nt	nt
CCN(CC)c1ccc(/C=C2/SC(=O)N(C(C)C)C2=O)o1	nt	nt	2.5	45.0*	nt	nt	3.1	5.2
N#Cc1c(NC(=O)c2ccc(Cn3cc(Br)cn3)o2)sc2c1CCCCC2	-3.9	5.2	-0.5	-3.9	-1.0	15.1	nt	nt
O=C(COc1cccc2ccccc12)N1c2ccccc2CCc2ccccc21	-3.7	1.4	0.1	-6.9	-7.8	10.6	nt	nt
CCOc1cc(-c2nc(-c3ccncc3)no2)cc(OCC)c1OCC	-6.7	5.8	-4.6	35.3*	-8.1	2.5	2.1	6.0
COc1ccc(NC2=Nc3cccc4cccc2c34)cc1	nt	nt	0.0	27.3*	nt	nt	15.5	6.3
COc1ccccc1Oc1cc(-n2nc(C)cc2C)ncn1	nt	nt	-0.8	-5.2	nt	nt	nt	nt
SMILES	PTPN22 act	PTPN22 inh 2	GALR2 ag	GALR2 blocker	S1P2 ag	S1P2 antag	GALR2 blk conf	BLA inh counter
CCNC(=O)COc1ccc(C=O)cc1OC	nt	nt	0.4	65.5*	nt	nt	5.4	-5.8
Cc1cc(C)n(-c2nc3ccccc3nc2Nc2ccc(CC(=O)O)cc2)n1	1.0	-0.9	-1.9	12.3	-3.3	12.5	nt	nt
O=C(/C=C/c1ccccc1)n1cnnc1SC/C=C/c1ccccc1	nt	nt	-0.3	3.1	nt	nt	nt	nt
CCOc1cc(-c2c(C#N)c(N)nc3c2CCc2ccccc2-3)ccc1O	nt	nt	-0.2	13.3	nt	nt	nt	nt
Cc1sc2ncnc(NCc3cccs3)c2c1C	7.4	-4.6	-1.6	27.5*	-0.6	37.0	24.2	14.0
O=C1/C(=C/c2ccco2)CCc2ccccc21	nt	nt	-0.2	-4.1	nt	nt	nt	nt
O=C(CCl)N1N=C(c2ccco2)CC1c1cccs1 (stereo not given)	nt	nt	-1.0	28.6*	nt	nt	33.1*	17.6
O=[N+]([O-])c1cccc(/C=C/c2nc3ccc([N+](=O)[O-])cc3[nH]2)c1	-15.9	17.9	-2.2	0.4	-2.3	22.4	nt	nt
CCN1CCc2c(sc(NC(=O)Nc3ccc(Cl)c(Cl)c3)c2C(N)=O)C1	nt	nt	-1.2	27.4*	nt	nt	24.7	20.7
CC1=C(C(=O)Nc2ccc(Br)cc2)C(c2ccco2)NC(=O)N1 (stereo not given)	4.2	-4.7	2.2	1.8	-7.7	-8.1	nt	nt
O=C(OCn1ncc(Br)c(Br)c1=O)c1c(F)cccc1F	-6.0	3.4	-5.2	96.5*	-6.9	69.0*	94.2*	98.4*
O=C(Nc1ccc2c(c1)OCCO2)C1CCN(C(=O)c2ccc(Br)cc2)CC1	-6.4	5.7	-2.4	1.8	0.5	0.0	nt	nt
COc1cc2nc(CN(C)Cc3nc4ccccc4c(=O)[nH]3)[nH]c(=O)c2cc1OC	0.5	0.2	-3.0	-5.6	5.8	-14.8	nt	nt
CCc1c(C)nc2ncnn2c1NCCc1ccc(OC)cc1	-11.6	11.1	-1.8	32.0*	-9.6	26.6	35.4*	10.2
COc1ccc(-c2cn3nc4c(nc3n2)CCCC4)cc1	-3.7	6.0	0.1	31.2*	-5.7	4.5	15.8	19.7
CC(=O)Nc1cn(C(C)=O)c(C)n1	nt	nt	-2.8	29.1*	nt	nt	13.7	5.8
CCOc1ccc(/C(O)=C2/C(=O)C(=O)N(c3ncccn3)C2c2ccccc2)cc1 (stereo not given)	nt	nt	-2.5	3.8	nt	nt	nt	nt
Cn1c(N2CCOCC2)nc(-c2ccccc2)c1-c1ccccc1	15.8	-16.2	0.9	-8.3	0.4	35.6	nt	nt
CCCCOc1ccc(C2C(C(=O)c3ccc(C)o3)=C(O)C(=O)N2CC2CCCO2)cc1 (stereo not given)	nt	nt	-1.0	-1.7	nt	nt	nt	nt
COc1cccc(C2=CC(c3ccc(N(C)C)cc3)n3ncnc3N2)c1 (stereo not given)	2.2	-4.7	0.6	8.1	-1.2	-7.6	nt	nt
COC(=O)/C(=C1/Oc2cc(C)oc(=O)c2S1)C(F)(F)F	nt	nt	-1.6	61.1*	nt	nt	66.5*	51.2*
Cc1nn(-c2ccccc2)c(Cl)c1/C=N/NC(=O)OC(C)(C)C	nt	nt	-2.6	0.9	nt	nt	nt	nt
CC(C)=CC(=O)Nc1nnc(C(C)C)s1	-2.7	4.1	-0.2	1.0	-5.0	20.1	nt	nt
COc1ccc2[nH]c3nc(SCC(=O)NNC(=O)c4ccc(OC)c(OC)c4)nnc3c2c1	-11.9	14.1	-3.2	0.3	-12.6	0.5	nt	nt

Screens (PubChem BioAssay)
